Several values for one entry are separate records, joined by “and”; a condition that tells them apart may be missing. Equal values may be shown once. Unmarked numbers belong to inactive results. Inconclusive results are not listed. Where a call stands in place of a potency, no number is given. Activity calls are given as the source filed them. Unless noted, the call rests on the fitted dose curve; in most records, active means well fitted curve in the direction sought with a large enough effect; inconclusive means small, poorly fitted or top-dose-only effect, or another doubt; inactive means no such curve, though single readings can be large; an effect the other way counts as inactive or inconclusive.
Key:
[1] = test system: Zika virus NS2B-NS3 protease; test: Primary screen GU AMC qHTS for Zika virus inhibitors (AID 1347154); further: nearly all actives have a fitted effect of over 70% in size
Outline: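 Unlinked Zika NS2B hydrophilic domain–NS3 protease complex at 25 nM in 10 mM Tris-HCl pH 8.0, 0.01% Tween 20, with an AMC peptide substrate. Fluorescence change (340/450 nm) over 15 min at room temperature, normalized to controls, fitted to 4-parameter Hill.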

[2] = test system: Zika virus NS2B-NS3 protease (unlinked complex); test: Confirmatory screen GU AMC qHTS for Zika virus inhibitors (AID 1347153); further: nearly all actives have a fitted effect of over 70% in size
Outline: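 Compounds were preincubated 15 min at room temperature with 25 nM noncovalent NS2B-NS3 protease at pH 8.0; AMC substrate added at 10 microM and 15-min fluorescence gain (340/450 nm) converted to percent inhibition, fitted 4-parameter.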

[3] = Tertiary RLuc qRT-PCR qHTS assay for Zika virus inhibitors (AID 1347169); further: potency means the concentration at half of the fitted maximal effect; nearly all actives have a fitted effect of over 55% in size
Outline: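 Inhibition of ZIKV-RLuc replication in Vero cells, read as Renilla luminescence 1-1.5 hrs after live-cell substrate addition, following 48-72 hrs infection at MOI 1-2 in presence of compound.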

[4] = biological target: Cytochrome P450 3A4 (Homo sapiens) (UniProt P08684); test: qHTS Assay for Inhibitors and Substrates of Cytochrome P450 3A4 (AID 884); further: potency means the concentration at half of the fitted maximal effect; nearly all actives have a fitted effect of over 50% in size
Cytochrome P450 3A4 (Homo sapiens), sequence (P08684 whole entry, looked up): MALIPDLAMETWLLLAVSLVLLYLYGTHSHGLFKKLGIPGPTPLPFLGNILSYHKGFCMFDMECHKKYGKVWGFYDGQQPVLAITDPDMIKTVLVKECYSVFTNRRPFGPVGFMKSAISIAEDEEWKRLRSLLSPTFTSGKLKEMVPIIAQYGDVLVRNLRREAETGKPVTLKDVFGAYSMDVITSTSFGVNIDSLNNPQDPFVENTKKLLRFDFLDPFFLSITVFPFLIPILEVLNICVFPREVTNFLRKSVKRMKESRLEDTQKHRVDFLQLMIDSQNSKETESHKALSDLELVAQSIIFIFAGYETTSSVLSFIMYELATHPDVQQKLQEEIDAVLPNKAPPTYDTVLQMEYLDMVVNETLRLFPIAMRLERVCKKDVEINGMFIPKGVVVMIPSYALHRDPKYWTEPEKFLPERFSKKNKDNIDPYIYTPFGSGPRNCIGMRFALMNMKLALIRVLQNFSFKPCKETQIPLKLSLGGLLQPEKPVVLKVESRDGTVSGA
Outline: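 Luminescent readout of luciferin produced by CYP3A4 (20 nM) dealkylation of Luciferin-PPXE, 25 uM (its KM). NADPH-driven reaction ran 60 min at RT after 10 min compound preincubation; data scaled to 57 uM ketoconazole as 100% inhibition.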

[5] = qHTS Assay for Identification of Small Molecule Antagonists for NFkB Signaling Pathway (AID 895; active means well fitted inhibition curve with a large enough effect in the signal ratio, with a control signal flat, not every such curve was filed as active; the % refers to the signal ratio)
Outline: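 ME-180 NFkB-bla cells (beta-lactamase under NFkB response element), plated overnight, treated with compound then 10 pM TNF alpha (about EC50) for 5 hrs at 37 C. LiveBLAzer FRET read at 460/530 nm emission, 405 nm excitation.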

[6] = biological target: Cytochrome P450 2C19 (Homo sapiens) (UniProt P33261); test: qHTS Assay for Inhibitors and Substrates of Cytochrome P450 2C19 (AID 899); further: nearly all actives have a fitted effect of over 60% in size; further: potency means the concentration at half of the fitted maximal effect
Cytochrome P450 2C19 (Homo sapiens), sequence (P33261 whole entry, looked up): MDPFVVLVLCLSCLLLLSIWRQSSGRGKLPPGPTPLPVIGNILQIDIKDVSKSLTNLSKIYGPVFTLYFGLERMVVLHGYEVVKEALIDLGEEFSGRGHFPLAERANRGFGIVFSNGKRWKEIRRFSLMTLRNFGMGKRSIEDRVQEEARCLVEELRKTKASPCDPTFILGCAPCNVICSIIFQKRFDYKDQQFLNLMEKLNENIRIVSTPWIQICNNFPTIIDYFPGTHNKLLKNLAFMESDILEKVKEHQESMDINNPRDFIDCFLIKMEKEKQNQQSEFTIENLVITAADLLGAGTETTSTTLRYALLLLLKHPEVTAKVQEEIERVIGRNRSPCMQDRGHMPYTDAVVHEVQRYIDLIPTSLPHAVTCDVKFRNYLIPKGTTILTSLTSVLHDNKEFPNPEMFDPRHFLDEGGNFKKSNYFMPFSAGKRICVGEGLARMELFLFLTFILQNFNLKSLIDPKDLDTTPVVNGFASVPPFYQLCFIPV
Outline: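 Signal comes from luciferase acting on luciferin released by CYP2C19-mediated hydroxylation of Luciferin-H EGE, 10uM (KM). Assay mix: 5nM enzyme, 50mM KPO4; 60 min at 37C with NADPH regeneration. Data normalized against 57uM ketoconazole.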

[7] = Confirmation and Secondary Assay for Modulators of Hemoglobin Beta Chain Splicing at IVS2 654 locus (AID 910);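 further: HeLa cells stably carrying EGFP split by mutant beta-globin IVS2-654 intron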
Outline: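 HeLa cells stably expressing EGFP interrupted by β-globin IVS2-654 intron, seeded overnight in Opti-MEM/2% FCS, then treated 2 days at 37 °C. Restored splicing read as total peak GFP intensity per well by laser scanning cytometry (488 nm excitation, 500–520 nm emission); 500 nM antisense PNA as control.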

[8] = qHTS Assay for Identification of Small Molecule Agonists for Hypoxia Response Element Signaling Pathway (AID 914; active means well fitted activation curve with a large enough effect in the signal ratio, with a control signal flat, not every such curve was filed as active; the % refers to the signal ratio); details: ME-180 (cervical carcinoma) HRE-bla reporter, beta-lactamase ratio, CoCl2, 17 h; hits give high values
Outline: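 Positive modulation of EC50 CoCl2-induced hypoxia response element signaling is measured in ME-180 cells with a beta-lactamase reporter. Compounds are titrated, incubation runs 17 hours, and %Activity derives from the blue/green ratio.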

[9] = Confirmation and Secondary Assay for Modulators of Hemoglobin Beta Chain Splicing at IVS2 705 locus (AID 930);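 further: HeLa cells stably expressing the EGFP-705 splicing reporter; GFP fluorescence per well restored by corrected splicing of the IVS2-705 intron in EGFP; series mostly up to about 46 µM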
Outline: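 First, HeLa EGFP-705 cells are seeded at 500/well in Optimem with 2% FCS and left overnight. Next, compound or DMSO is added for 2 days. Finally wells are laser-scanned and total peak GFP intensity scored.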

[10] = biological target: Ubiquitin carboxyl-terminal hydrolase 1 (Homo sapiens) (UniProt O94782); test: Inhibitors of USP1/UAF1: Pilot qHTS (AID 504865);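 further: rhodamine fluorescence freed from ubiquitin-rhodamine substrate followed over time; top concentration of the series differs between compounds; nearly all actives have a fitted effect of over 35% in size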
Ubiquitin carboxyl-terminal hydrolase 1 (Homo sapiens), sequence (O94782 whole entry, looked up): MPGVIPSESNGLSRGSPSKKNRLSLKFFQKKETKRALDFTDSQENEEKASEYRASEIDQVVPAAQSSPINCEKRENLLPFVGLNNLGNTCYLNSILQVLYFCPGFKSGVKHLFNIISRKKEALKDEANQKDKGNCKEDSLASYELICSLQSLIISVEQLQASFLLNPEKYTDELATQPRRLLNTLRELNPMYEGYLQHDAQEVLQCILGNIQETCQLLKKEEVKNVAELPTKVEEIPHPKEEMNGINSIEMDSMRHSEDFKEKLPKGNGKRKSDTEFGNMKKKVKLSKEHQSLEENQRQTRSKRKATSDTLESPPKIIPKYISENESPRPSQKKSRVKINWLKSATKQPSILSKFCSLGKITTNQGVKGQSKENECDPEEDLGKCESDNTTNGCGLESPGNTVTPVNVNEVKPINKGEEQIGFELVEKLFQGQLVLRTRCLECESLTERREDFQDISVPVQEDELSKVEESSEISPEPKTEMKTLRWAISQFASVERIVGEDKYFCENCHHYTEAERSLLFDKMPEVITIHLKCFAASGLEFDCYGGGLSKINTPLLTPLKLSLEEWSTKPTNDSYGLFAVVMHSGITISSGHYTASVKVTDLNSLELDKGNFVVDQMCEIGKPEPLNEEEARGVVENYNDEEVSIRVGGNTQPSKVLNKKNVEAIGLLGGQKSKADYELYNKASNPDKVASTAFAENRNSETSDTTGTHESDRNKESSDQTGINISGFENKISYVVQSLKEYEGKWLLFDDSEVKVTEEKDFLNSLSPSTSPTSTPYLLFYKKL
Outline: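 Enzyme-free wells gave the negative control, while test wells held 1nM USP1/UAF1 preincubated with compound for 15 min at room temperature. Ub-Rho at 150nM final started the reaction, and fluorescence at 480/540 nm was recorded kinetically.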

[11] = biological target: Cytochrome P450 2D6 (Homo sapiens) (UniProt P10635); test: qHTS Assay for Inhibitors and Substrates of Cytochrome P450 2D6 (AID 891);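 further: luciferin methyl ether substrate demethylated by CYP2D6 with NADPH regeneration; nearly all actives have a fitted effect of over 60% in size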
Cytochrome P450 2D6 (Homo sapiens), sequence (P10635 whole entry, looked up): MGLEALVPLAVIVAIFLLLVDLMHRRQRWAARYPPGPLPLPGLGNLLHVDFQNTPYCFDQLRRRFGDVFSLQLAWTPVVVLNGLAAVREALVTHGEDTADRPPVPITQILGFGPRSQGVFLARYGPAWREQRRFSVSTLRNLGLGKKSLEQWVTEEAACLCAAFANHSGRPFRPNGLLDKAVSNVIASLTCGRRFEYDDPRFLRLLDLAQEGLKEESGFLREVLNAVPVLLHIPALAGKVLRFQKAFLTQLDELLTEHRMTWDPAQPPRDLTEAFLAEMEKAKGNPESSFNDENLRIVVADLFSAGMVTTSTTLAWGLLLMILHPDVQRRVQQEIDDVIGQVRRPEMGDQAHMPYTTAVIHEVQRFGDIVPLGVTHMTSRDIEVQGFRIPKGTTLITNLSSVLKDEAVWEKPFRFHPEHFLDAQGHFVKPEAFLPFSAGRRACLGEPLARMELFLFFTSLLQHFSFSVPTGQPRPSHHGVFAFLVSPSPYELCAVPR
Outline: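 Luminescent read-out of luciferin formed by 5 nM human CYP2D6 demethylating 30 uM Luciferin-ME EGE (Km level) over 60 min at room temperature after NADPH regeneration addition. Data normalized to full inhibition by 1.43 uM quinidine.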

[12] = biological target: Pyruvate kinase (Leishmania mexicana) (UniProt Q27686); test: qHTS Validation Assay for Inhibitors of Leishmania Mexicana Pyruvate Kinase (AID 945)
Pyruvate kinase (Leishmania mexicana), sequence (Q27686 2-499 E452W): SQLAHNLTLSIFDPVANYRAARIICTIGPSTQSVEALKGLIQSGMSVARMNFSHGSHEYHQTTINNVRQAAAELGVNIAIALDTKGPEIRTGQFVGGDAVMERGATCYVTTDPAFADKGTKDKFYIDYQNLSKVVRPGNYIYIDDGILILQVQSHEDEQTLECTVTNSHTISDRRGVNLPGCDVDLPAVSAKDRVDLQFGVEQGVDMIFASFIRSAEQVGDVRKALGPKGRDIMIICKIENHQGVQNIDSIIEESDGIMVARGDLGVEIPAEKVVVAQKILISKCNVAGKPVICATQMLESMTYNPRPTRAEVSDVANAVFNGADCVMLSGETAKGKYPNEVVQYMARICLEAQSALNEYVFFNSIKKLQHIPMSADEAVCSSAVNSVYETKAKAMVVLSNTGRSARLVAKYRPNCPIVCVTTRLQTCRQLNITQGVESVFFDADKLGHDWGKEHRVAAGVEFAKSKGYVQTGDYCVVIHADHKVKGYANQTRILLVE
Outline: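 qHTS eight-point titrations against 0.2 nM LmPYK (E451W) in imidazole buffer pH 7.2 with 0.5 mM PEP, 0.1 mM ADP; 1 h, room temperature. Readout: PKLight luminescence, normalized to neutral DMSO wells.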

With `CCCCCCCCC#CCC#CCC#CCCCC(=O)O` the activity change, negative = inhibition [1] was 19.3% [at 6.83 µM].

In the case of `COc1ccccc1-c1ccnc(N[C@H]2CO[C@H]3[C@@H]2OC[C@@H]3NS(=O)(=O)c2ccc3ccccc3c2)n1`, the Potency [2] is reported as “inactive” and the Potency [3] is reported as 16.5 µM (active).

In the case of `NCCCCCCNS(=O)(=O)c1cccc2c(Cl)cccc12`, the Potency [4] is reported as 3.98 µM (active) and 2.51 µM (active), the Potency [5] is reported as “inactive” and the Potency [6] is reported as 199 nM (active). The outcome [7] was “inactive”, the activation [8] was -27.9% and the outcome [9] was “inactive”. The Potency [10] was “inactive”.

For `O=C(O)c1cc(=O)c2ccc(Cl)cc2[nH]1`, the Potency [11] was “inactive”, the Potency [6] was “inactive” and the outcome [7] was “inactive”. The outcome [9] was “inactive”.

In the case of `CCCn1c(=O)c2[nH]c(-c3ccc(OCC(=O)Nc4ccc(C#N)cc4)cc3)nc2n(CCC)c1=O`, the Potency [12] is reported as “inactive”.

With `O=C(OCCN1CCCCC1)c1c[nH]c2ccccc12` the Potency [12] was “inactive”.
